Inconclusive results are not listed. Calls of active or inactive are those of the source. Calls come from the whole dose curve; as a rule, active = well fitted inhibition curve with a large enough effect; inconclusive = small, poorly fitted or top-dose-only effect; inactive = flat fitted curve, though single readings scatter. Peptide text beside a SMILES is read from it.
Each compound was assayed against Aldehyde dehydrogenase, mitochondrial (Homo sapiens) (UniProt P05091) (assay: qHTS for Inhibitors of the Aldehyde Dehydrogenase Family (ALDH2) Primary screen (AID 2061308;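 note: plate controls were vehicle for no effect and reference inhibitor for full effect; nearly all actives have a fitted effect of over 55% in size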)). Details: ALDH2 enzyme inhibition qHTS, 1536-well; series mostly up to 56 µM; activity change, negative = inhibition: at the top concentration.

SMILES | activity change, negative = inhibition
C/C(=C\C(=O)C(C)C1CCC2C3=C(CCC21C)C1(C)CCC(=O)C(C)(C)C1(O)CC3)C(C)(C)O (stereo not given) | -23.1% [at 28 µM] (inactive)
O=C(O)CCc1cc2ccoc2cc1O[C@@H]1O[C@H](CO)[C@@H](O)[C@H](O)[C@H]1O | 7.7% (inactive)
CC1OC(OC2CCC3(C)C(CCC4(C)C3C=CC35OCC6(CCC(C)(C)CC63)CCC45C)C2(C)CO)C(OC2OC(CO)C(O)C(O)C2O)C(O)C1OC1OC(CO)C(O)C(O)C1O (stereo not given) | -23.1% [at 16.9 µM] (inactive)
CC(O)C(=O)/C=C/C=C/C(=O)OC1C=C2COC(=O)C2(O)C2(C)CCCC(C)(C)C12 (stereo not given) | 2.11% [at 28 µM] (inactive)
C[C@]12CCC[C@](C)(C(=O)O)C1CCC13CC(CO)C(CCC12)C3 (stereo not given in full) | -1.36% (inactive)
CC1=CCC(C(C)(C)O[C@@H]2O[C@H](CO[C@@H]3O[C@@H](C)[C@H](O)[C@@H](O)[C@H]3O)[C@@H](O)[C@H](O)[C@H]2O)CC1 (stereo not given in full) | -4.36% [at 28 µM] (inactive)
CC1(C)CC[C@]2(C(=O)O[C@@H]3O[C@H](CO)[C@@H](O)[C@H](O)[C@H]3O)CC[C@]3(C)C(=CCC4[C@@]5(C)C[C@@H](O)[C@H](O)[C@@](C)(CO)C5[C@H](O)C[C@]43C)C2C1 (stereo not given in full) | -11.9% [at 16.9 µM] (inactive)
CC(=O)c1ccc(O[C@@H]2O[C@H](CO[C@@H]3OC[C@@H](O)[C@H](O)[C@H]3O)[C@@H](O)[C@H](O)[C@H]2O)cc1 | -1.43% [at 28 µM] (inactive)
C=C1C(=O)O[C@@H]2C[C@@]3(C)CCC[C@H](C)C3=C[C@H]12 | 2.38% (inactive)
C/C1=C\CCC2=C[C@@H](OC2=O)c2c(C)coc2C1 | -1.41% (inactive)
C[C@]1(OC(=O)/C=C\c2ccc(O)cc2)C[C@@H](O)[C@]2(O)C=CO[C@@H](O[C@@H]3O[C@H](CO)[C@@H](O)[C@H](O)[C@H]3O)C12 (stereo not given in full) | -1.51% [at 28 µM] (inactive)
C=C1C2CCC3C(CCC4[C@@]3(C)CCC[C@@]4(C)C(=O)O)(C2)[C@@H]1OC(=O)/C(C)=C\C (stereo not given in full) | -7.74% [at 28 µM] (inactive)
CC1(C)CC2C(C1)C1(C)CCC13OC3(CO)C2O (stereo not given) | 16.4% (inactive)
CC1=CC(=O)C2C(C)(C)CCC[C@]2(C)[C@H]1CO (stereo not given in full) | 3.13% (inactive)
CCC[C@@H]1O[C@@H]2C[C@H]3[C@@H]4CCC5=CC(=O)C=C[C@]5(C)[C@H]4[C@@H](O)C[C@]3(C)[C@]2(C(=O)CO)O1 | 2.93% (inactive)
Cn1c(=O)c2nc(/C=C/c3cccc(Cl)c3)n(C)c2n(C)c1=O | -8.24% [at 114 µM] (inactive)
C=Cc1ccc(O[C@@H]2O[C@H](CO[C@@H]3O[C@@H](C)[C@H](O)[C@@H](O)[C@H]3O)[C@@H](O)[C@H](O)[C@H]2O)cc1 | 7.65% [at 28 µM] (inactive)
Cc1ncc(CCCN(C)C)cc1Nc1ncc2c(n1)-c1ccc(C(F)(F)F)cc1NC(=S)C2 | 4.73% (inactive)
CC1CCCCN1S(=O)(=O)c1ccc(N2CCCC2=O)cc1 (stereo not given) | 1.06% (inactive)
O=C(O[C@@H]1O[C@H](CO)[C@@H](O)[C@H](O)[C@H]1O)c1c(O)cc(O)cc1/C=C/c1ccccc1 | -3.87% [at 28 µM] (inactive)

SMILES | activity change, negative = inhibition
C=C1CO[C@@]2(O[C@H]3CC4C5CC=C6C[C@@H](O)C[C@@H](O[C@@H]7OC[C@H](O)[C@H](O[C@@H]8OC[C@@H](O)[C@H](O)[C@H]8O)[C@H]7O[C@@H]7O[C@@H](C)[C@H](OC(C)=O)[C@@H](OC(C)=O)[C@H]7OC(C)=O)[C@]6(C)C5CC[C@]4(C)[C@@H]3[C@@H]2C)[C@@H](O)[C@H]1OC1OC(C)C(O)C(O)C1O (stereo not given in full) | 8.25% [at 11.2 µM] (inactive)
O=C(O)c1ccc(NC(=O)[C@H](CC2CCCC2)n2cnc(C(F)(F)F)c2)nc1 | -2.71% (inactive)
COc1ccc(/C=C/C(=O)O[C@@H]2[C@@H](O[C@@H]3O[C@H](CO)[C@@H](O)[C@H](O)[C@H]3O)[C@@H](O)[C@H](O[C@H]3C4C=CO[C@@H](O[C@@H]5O[C@H](CO)[C@@H](O)[C@H](O)[C@H]5O)C4[C@@]4(CO)O[C@@H]34)O[C@H]2C)cc1 (stereo not given in full) | 14.4% [at 16.9 µM] (inactive)
Cn1nnc(-c2ccc(-c3ccc(N4C[C@H](CO)OC4=O)cc3F)cn2)n1 | 13.5% (inactive)
C[C@H](NC(=O)C(C)(C)Oc1ccc(C(F)(F)F)cn1)[C@@H](Cc1ccc(Cl)cc1)c1cccc(C#N)c1 | 10.3% (inactive)
CC1(C(=O)O)CCCC2(C)C3=CCC4CC3(CCC12)CC4CO (stereo not given) | -1.76% (inactive)
C/C=C(/C)C(=O)O[C@H]1[C@H](OC(=O)/C(C)=C\C)[C@@]23C(CC1(C)C)[C@]1(CCC4[C@@]5(C)CC[C@H](O[C@@H]6O[C@H](C(=O)O)[C@@H](O)[C@H](O[C@@H]7O[C@H](CO)[C@H](O)[C@H](O)[C@H]7O[C@@H]7O[C@@H](C)[C@H](O)[C@@H](O)[C@H]7O[C@@H]7OC[C@@H](O)[C@H](O)[C@H]7O)[C@H]6O[C@@H]6O[C@H](CO)[C@H](O)[C@H](O)[C@H]6O)C(C)(C)C5CC[C@@]4(C)[C@]1(C)C[C@H]2O)O[C@H]3O (stereo not given in full) | -1.6% [at 11.2 µM] (inactive)
NC(=O)Nc1cc(-c2cccc(F)c2)sc1C(=O)NC1CCCNC1 (stereo not given) | 3.63% (inactive)
CC(=O)NC(Cc1ccccc1)C(=O)NC(C(=O)O)C(C)C (stereo not drawn) (Ac-Phe-Val-OH; configuration not given here) | -23.8% (inactive)
CCC(NC(=O)CC(NC(=O)C(CO)NC(=O)C(CC)NC(=O)c1ccc[nH]1)c1ccccc1)C(=O)O (stereo not given) | 2.76% [at 16.9 µM] (inactive)
C[C@]1(CO)CCC[C@]2(C)C3=C(CCC12)COC3 (stereo not given in full) | -1.25% (inactive)
CCOC(=O)[C@H](CCc1ccccc1)N[C@@H](C)C(=O)N1C2CCCCC2C[C@H]1C(=O)O (stereo not given in full) | -10.4% (inactive)
CC1(C)O[C@H]2CC(=O)OC[C@@]23C1=C(O)C(=O)[C@]1(C)C3CC[C@@]2(C)[C@H](c3ccoc3)OC(=O)[C@H]3O[C@]321 (stereo not given in full) | 7.82% [at 28 µM] (inactive)
C/C(=C/CO)CC[C@@H]1[C@@]2(C)CCC[C@](C)(C(=O)O)C2CC[C@@]1(C)O (stereo not given in full) | -2.26% (inactive)
O=C(N[C@@H]1CCCc2c1cnn2-c1ccc(F)cc1F)c1ccccn1 | -19.7% (inactive)
COC(=O)C1=COC(O[C@@H]2O[C@H](COC(=O)/C=C/c3ccc(O)cc3)[C@@H](O)[C@H](O)[C@H]2O)C2C(CO)=CCC12 (stereo not given in full) | 2.05% [at 28 µM] (inactive)
C=C1C(OC(C)=O)C(=O)C2C(C)(C)C(OC(C)=O)CCC2(C)C1CC(OC(C)=O)/C(C)=C/COC(C)=O (stereo not given) | -9.66% [at 28 µM] (inactive)
Nc1ncnc2c1c(-c1ccc(Cl)cc1)nn2-c1cccc(-c2cnnn2Cc2cccc(-c3ccccc3)c2)c1 | 4.82% (inactive)
CCCCc1ccc(NS(=O)(=O)c2ccc(F)cc2)cc1 | -10.6% (inactive)
CC(C)=CCC(O)[C@](C)(O)C1[C@H](O)C[C@@]2(C)C3CC=C4C(C[C@H](O)[C@@H](O[C@@H]5O[C@H](CO)[C@@H](O)[C@H](O)[C@H]5O)C4(C)C)[C@]3(C)C(=O)C[C@]12C (stereo not given in full) | 4.81% [at 16.9 µM] (inactive)
